Here are results for 11 compounds from PubChem BioAssay (Tox21).

In assay [1] the target is Progesterone receptor (Homo sapiens) (UniProt P06401). The assay can be described thus: qHTS assay to identify small molecule agonists of the progesterone receptor (PR) signaling pathway (AID 1346784; calls by dose curve; further: nearly all actives have a fitted effect of over 30% in size). The procedure, abridged:
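Agonist qHTS: compounds pinned onto 3,000 PR-UAS-bla HEK 293T cells per well in charcoal-stripped serum medium, 16hr at 37C, then beta-lactamase activity measured by LiveBLAzer FRET fluorescence after 2 hours at room temperature.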

Assay [2] shares this target. As to the kind of experiment: qHTS assay to identify small molecule antagonists of the progesterone receptor (PR) signaling pathway (AID 1346795; active means well fitted inhibition curve with a large enough effect in the signal ratio in the repeat runs, not every such curve was filed as active; the % refers to the signal ratio). In outline: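 Antagonist mode with agonist R5020 at 1 nM final and 16 hr incubation at 37C. Reporter was beta-lactamase driven by UAS in HEK293T (PR-UAS-bla), 2% charcoal-stripped serum; signal from LiveBLAzer FRET substrate, 2 hr at room temperature.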
For orientation: In qHTS, concentration-response curves come from the screen itself.

Assay [3] is described as follows: qHTS assay to identify small molecule antagonists of the TGF-beta/Smad signaling pathway - cell viability counter screen (AID 1346824). Further: nearly all actives have a fitted effect of over 50% in size. In outline:
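SBE-bla HEK 293T cells were plated overnight at 37 C, then given compounds in DMSO plus TGF-beta1 (added as 0.25 ng/mL solution) for 5 hr. After the bla read, CellTiter-Glo was added to the same wells and luminescence read after 30 min at room temperature.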

The nature of assay [4]: qHTS assay to identify small molecule agonists of the TGF-beta/Smad signaling pathway - cell viability counter screen (AID 1346829). Further: top concentration of the series differs between compounds; nearly all actives have a fitted effect of over 45% in size. In outline: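 Cytotoxicity counter screen: CellTiter-Glo luminescence (30 min, room temperature) measured in the SBE-bla HEK 293T reporter wells after 5 hr compound treatment at 37 C and the 2 hr substrate step.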
A short description of assay [5]: qHTS assay to identify small molecule agonists of the TGF-beta/Smad signaling pathway (AID 1346859; active means well fitted activation curve with a large enough effect in the signal ratio in the repeat runs, not every such curve was filed as active; the % refers to the signal ratio; further: series mostly up to about 77 µM). The procedure, abridged: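 Fluorescence (ex 405 nm; em 460 and 530 nm) was read 2 h after LiveBLAzer FRET substrate at RT. The preceding compound treatment of overnight-plated SBE-bla HEK293T cells lasted 5 h at 37 C.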
Assay [6] addresses Thyrotropin-releasing hormone receptor (Homo sapiens) (UniProt P34981). As to the kind of experiment: qHTS assay to identify small molecule antagonists of the thyrotropin-releasing hormone receptor (TRHR) signaling pathway (AID 1346877; active means well fitted inhibition curve with a large enough effect in the repeat runs, not every such curve was filed as active; further: series mostly up to about 51 µM). In outline:
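Intracellular calcium fluorescence, read kinetically every second over 3 min, reports TRH-evoked signalling in HEK293 cells carrying TRHR. Test compounds were added 5 min ahead of a 1 nM TRH challenge.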

Assay [7] shares this target. As to the kind of experiment: qHTS assay to identify small molecule agonists of the thyrotropin-releasing hormone receptor (TRHR) signaling pathway (AID 1346891; calls by dose curve; further: series mostly up to about 58 µM). The procedure, abridged: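 Agonist-mode intracellular calcium readout: kinetic fluorescence over 3 min at 1 s intervals after compound addition to TRHR-HEK293 cells (18 h seeded, 2 h dye-loaded at 37 C). Fifteen concentrations, triplicates.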

A short description of assay [8]: Human pregnane X receptor (PXR) small molecule agonists, qHTS cell viability counter screen (AID 1346977). Further: nearly all actives have a fitted effect of over 50% in size. In outline: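 Same-well viability read: CellTiter-Fluor added after 23 hr compound exposure, fluorescence measured 1 hr later. Cells were PXR-Luc HepG2 seeded at 2,000/well in 5% charcoal-stripped FBS medium, rested 5 hr before dosing at 37 C.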
The nature of assay [9]: Caspase-3/7 induction in HepG2 cells by small molecules, qHTS assay (AID 1346978). Further: nearly all actives have a fitted effect of over 15% in size. The procedure, abridged:
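Wild-type HepG2 cells (2,000/well) were settled 5 h at 37 C, 5% CO2, then exposed to compounds in DMSO for 17 h. Caspase-3/7 activity was read by luminescence 30 min after adding Caspase-Glo 3/7 reagent at room temperature.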

A short description of assay [10]: Caspase-3/7 induction in CHO-K1 cells by small molecules, qHTS cell viability counter screen (AID 1346979). Further: nearly all actives have a fitted effect of over 35% in size. Further: potency means the concentration at half of the fitted maximal effect. In outline: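 Cytotoxicity counter screen: CellTiter-Fluor added to compound-treated wild-type CHO-K1 cells at 16 h (37C, 5% CO2), fluorescence measured 1 h later; same wells as caspase-3/7 measurement.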
The nature of assay [11]: Caspase-3/7 induction in CHO-K1 cells by small molecules, qHTS assay (AID 1346980). Further: nearly all actives have a fitted effect of over 15% in size. In outline:
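Wild-type cells were seeded at 1,500 per well and settled 5 hr at 37 C, 5% CO2, then exposed to DMSO-dissolved compounds for 17 hr. Caspase-Glo 3/7 reagent was added, and luminescence was read after 30min at room temperature.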

Assay [12] is described as follows: Caspase-3/7 induction in HepG2 cells by small molecules, qHTS cell viability counter screen (AID 1346981). Further: series mostly up to about 92 µM; nearly all actives have a fitted effect of over 30% in size. The procedure, abridged: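 HepG2, WT, 2,000 cells/well; 5 hr pre-incubation 37 C/5% CO2; compound pin-transferred from DMSO; 16 hr exposure; CellTiter-Fluor, 1 hr; fluorescence read.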
For assay [13], the target named is Nuclear receptor subfamily 1 group I member 2 (Homo sapiens) (UniProt O75469). The assay can be described thus: Human pregnane X receptor (PXR) small molecule agonists, qHTS assay (AID 1346982). Further: nearly all actives have a fitted effect of over 35% in size. Further: potency means the concentration at half of the fitted maximal effect. The procedure, abridged: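 Luciferase signal from ONE-Glo (30 min, room temperature) measured activation of hPXR-driven CYP3A4 reporter expression in PXR-Luc HepG2 cells treated with compounds for 24 hr at 37 C.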
Sequence of Nuclear receptor subfamily 1 group I member 2 (Homo sapiens) (O75469 whole entry, looked up): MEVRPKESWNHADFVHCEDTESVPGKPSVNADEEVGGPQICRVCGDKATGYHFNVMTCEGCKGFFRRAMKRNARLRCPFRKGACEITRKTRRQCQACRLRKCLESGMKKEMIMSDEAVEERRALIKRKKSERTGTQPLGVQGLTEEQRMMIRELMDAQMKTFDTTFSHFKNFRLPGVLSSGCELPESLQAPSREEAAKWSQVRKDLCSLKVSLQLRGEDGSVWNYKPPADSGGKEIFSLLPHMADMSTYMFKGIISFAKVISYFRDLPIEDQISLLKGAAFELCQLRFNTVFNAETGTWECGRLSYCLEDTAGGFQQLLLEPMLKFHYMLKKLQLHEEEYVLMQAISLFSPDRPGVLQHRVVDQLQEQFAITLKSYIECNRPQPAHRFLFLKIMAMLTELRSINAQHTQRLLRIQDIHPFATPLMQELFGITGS

Assay [14] deals with Cytochrome P450 2D6 (Homo sapiens) (UniProt P10635). The assay can be described thus: Cytochrome P450 Family 2 Subfamily D Member 6 (CYP2D6) small molecule antagonists: luciferase reporter qHTS assay (AID 1671196). Further: nearly all actives have a fitted effect of over 50% in size. Further: potency means the concentration at half of the fitted maximal effect. The procedure, abridged: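 Read-out is luminescence from luciferin formed by CYP2D6 turnover of a proluciferin substrate, recorded as relative luminescence units. Reactions ran 1 h at room temperature after NADPH regeneration solution was added.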
Sequence of Cytochrome P450 2D6 (Homo sapiens) (P10635 whole entry, looked up): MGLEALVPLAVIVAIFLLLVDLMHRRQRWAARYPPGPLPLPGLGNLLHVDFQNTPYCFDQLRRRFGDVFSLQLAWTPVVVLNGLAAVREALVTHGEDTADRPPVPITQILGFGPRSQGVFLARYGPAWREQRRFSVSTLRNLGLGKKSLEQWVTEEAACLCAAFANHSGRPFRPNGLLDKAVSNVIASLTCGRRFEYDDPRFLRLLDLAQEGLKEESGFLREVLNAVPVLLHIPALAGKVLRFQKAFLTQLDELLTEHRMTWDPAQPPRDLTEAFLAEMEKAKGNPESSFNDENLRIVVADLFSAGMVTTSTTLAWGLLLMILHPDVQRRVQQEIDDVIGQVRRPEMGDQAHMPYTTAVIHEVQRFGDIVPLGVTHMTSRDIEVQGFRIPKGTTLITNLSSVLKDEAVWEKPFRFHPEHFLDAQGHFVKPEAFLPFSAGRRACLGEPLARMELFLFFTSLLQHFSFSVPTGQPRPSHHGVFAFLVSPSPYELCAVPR
Background: A reporter such as luciferase makes a cellular process visible.

Assay [15] is described as follows: qHTS assay to identify small molecule agonists of the progesterone receptor (PR) signaling pathway - cell viability counter screen (AID 1346799; calls by dose curve; further: nearly all actives have a fitted effect of over 45% in size). In outline:
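Cytotoxicity measured by CellTiter-Glo luminescence (30 min, RT) in the same wells as the PR beta-lactamase agonist read. Those HEK293T cells had 16 h compound treatment at 37 C in 2% charcoal-stripped FBS medium.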

Assay [16] in a line: qHTS assay to identify small molecule antagonists of the progesterone receptor (PR) signaling pathway - cell viability counter screen (AID 1346798). Further: series mostly up to about 92 µM; nearly all actives have a fitted effect of over 50% in size. In outline: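 Cytotoxicity read as CellTiter-Glo luminescence (30 min, room temperature) in the same wells as the beta-lactamase readout. HEK293T PR-UAS-bla cells in charcoal-stripped 2% FBS received compound and R5020, then 16 h at 37C, 5% CO2.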

Records with an inconclusive call do not appear. Some compounds were tested as several samples or in several runs, with calls that do not always agree. Calls of active or inactive are those of the source. Unless noted, the call rests on the fitted dose curve; in most records, active means well fitted curve in the direction sought with a large enough effect in the repeat runs; inconclusive means weak or mixed curves; inactive means no such curve, though single readings can be large; an effect the other way counts as inactive or inconclusive.

Sequence of Thyrotropin-releasing hormone receptor (Homo sapiens) (P34981 whole entry, looked up): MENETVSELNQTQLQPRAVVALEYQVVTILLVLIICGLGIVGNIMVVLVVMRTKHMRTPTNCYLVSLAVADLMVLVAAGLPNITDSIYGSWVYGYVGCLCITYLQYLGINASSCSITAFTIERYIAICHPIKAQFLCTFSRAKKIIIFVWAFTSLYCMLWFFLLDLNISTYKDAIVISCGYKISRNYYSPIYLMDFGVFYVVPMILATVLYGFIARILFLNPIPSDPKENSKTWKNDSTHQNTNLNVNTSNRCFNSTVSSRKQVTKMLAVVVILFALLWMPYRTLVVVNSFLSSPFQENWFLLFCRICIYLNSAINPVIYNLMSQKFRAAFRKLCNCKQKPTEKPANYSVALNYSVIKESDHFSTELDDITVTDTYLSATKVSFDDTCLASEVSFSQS
Sequence of Progesterone receptor (Homo sapiens) (P06401 whole entry, looked up): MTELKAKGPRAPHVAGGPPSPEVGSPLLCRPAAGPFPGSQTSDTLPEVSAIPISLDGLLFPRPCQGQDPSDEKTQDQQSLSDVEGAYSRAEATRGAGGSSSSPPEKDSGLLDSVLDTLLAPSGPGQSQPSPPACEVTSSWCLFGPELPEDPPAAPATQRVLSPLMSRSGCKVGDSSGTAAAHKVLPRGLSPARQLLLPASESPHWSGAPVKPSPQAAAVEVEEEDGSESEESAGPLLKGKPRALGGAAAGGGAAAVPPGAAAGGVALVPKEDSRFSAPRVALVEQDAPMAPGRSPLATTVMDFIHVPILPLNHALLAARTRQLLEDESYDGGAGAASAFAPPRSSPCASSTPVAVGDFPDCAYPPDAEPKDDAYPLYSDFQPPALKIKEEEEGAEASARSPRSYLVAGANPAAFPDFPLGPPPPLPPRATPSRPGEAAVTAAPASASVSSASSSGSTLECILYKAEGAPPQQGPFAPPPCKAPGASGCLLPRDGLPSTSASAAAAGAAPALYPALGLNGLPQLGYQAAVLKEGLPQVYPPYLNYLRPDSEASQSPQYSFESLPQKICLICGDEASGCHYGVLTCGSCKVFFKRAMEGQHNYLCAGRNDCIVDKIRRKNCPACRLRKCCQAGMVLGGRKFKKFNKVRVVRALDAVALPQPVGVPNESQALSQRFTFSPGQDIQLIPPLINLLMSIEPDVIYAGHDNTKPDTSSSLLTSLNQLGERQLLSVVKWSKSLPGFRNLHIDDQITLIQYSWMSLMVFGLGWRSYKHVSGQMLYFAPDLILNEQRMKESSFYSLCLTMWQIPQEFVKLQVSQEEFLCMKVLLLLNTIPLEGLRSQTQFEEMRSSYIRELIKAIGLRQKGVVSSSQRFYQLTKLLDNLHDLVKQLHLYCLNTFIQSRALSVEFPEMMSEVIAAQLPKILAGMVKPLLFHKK

As for `CCOCCOCCOCCO`, the Potency entry in assay [1], in [2], in assay [8], in assay [9], in assay [10] and in assay [12] was “inactive” in each case. The Potency entry in assay [13] and in [14] was “inactive” in each case. Further, the compound was called inactive in assay [3], in [4], in assay [5], in assay [6], in assay [7] and in assay [11].

On to `O=C(O)c1cc2ccccc2cc1O`, for which the Potency entry in [1], in assay [8], in [9], in assay [10], in assay [12] and in [14] was “inactive” each time. In addition, the compound was classed as inactive in assay [15], in assay [3], in [4], in assay [5] and in assay [11]. In addition, the Potency in [13] is 54.1 µM (active).

Regarding `COC(=O)CCCC(=O)OC`, the Potency result in [1], in assay [8], in assay [9], in assay [12], in assay [13] and in assay [14] was “inactive” throughout. Moreover, the compound was called inactive in assay [15], in assay [3], in [4], in assay [5], in [7] and in [11]. Besides, the Potency in assay [10] was 54 µM (active) and inactive.

Consider `CSc1ccc(Cl)cc1`, for which the Potency entry in assay [1], in assay [8], in assay [10], in assay [12], in [13] and in assay [14] was “inactive” each time. The call in assay [16], in assay [3], in [4], in [5], in assay [7] and in assay [11] was inactive.

For `C=C(C)[C@H]1CC=C(C)C(=O)C1`, the Potency entry in assay [1], in [8], in [10] and in assay [12] was “inactive” in each case. In addition, the result in assay [16], in assay [15], in [3], in assay [4], in assay [5] and in [11] was inactive. Moreover, the Potency in assay [14] is 18.2 µM (active) and inactive.

`CC(=O)c1ccc(O)cc1`: the Potency result in [1], in assay [8], in assay [9], in assay [10], in [12] and in assay [13] was “inactive” throughout. Also, the Potency result in assay [14] was “inactive”. Further, the compound was called inactive in assay [16], in assay [15], in assay [3], in [4], in [5] and in assay [7]. The compound was called inactive in [11].

`COc1ccc([N+](=O)[O-])cc1N`: the Potency result in [1], in [2], in assay [8], in assay [10] and in [14] was “inactive” throughout. For the same compound, the compound was classed as inactive in assay [16], in assay [15], in [3], in assay [4], in [5] and in assay [11].

Take `C=C(C)CNCC`: the Potency result in assay [1], in [8], in [9], in [10], in [12] and in assay [13] was “inactive” in each case. The compound was classed as inactive in [16], in [15], in [3], in [4], in assay [5] and in assay [6]. The call in assay [7] and in [11] was inactive. In assay [14], the Potency was 31.2 µM (active) and inactive.

Turning to `O=[N+]([O-])c1ccc2nc[nH]c2c1`, the Potency entry in assay [1], in assay [8], in [10], in [12] and in assay [14] was “inactive” each time. In addition, the outcome in assay [3], in assay [4], in assay [5], in assay [6], in assay [7] and in assay [11] was inactive.

Turning to `C[Si]1(C)O[Si](C)(C)O[Si](C)(C)O[Si](C)(C)O1`, the Potency entry in [1], in [2], in assay [8], in assay [10], in assay [12] and in [13] was “inactive” in each case. The Potency result in assay [14] is “inactive”. The compound was classed as inactive in assay [16], in [3], in assay [5], in assay [7] and in assay [11].

Consider `CNC(=S)N(C)C`, for which the Potency result in assay [1], in assay [8], in [9], in [10], in assay [12] and in assay [14] was “inactive” each time. Moreover, the compound was classed as inactive in assay [3], in assay [4], in assay [5] and in assay [11].
